The results in this text go back to PubChem BioAssay AID1645872 (National Center for Advancing Translational Sciences (NCATS), 2021).

The assay concerns the target Papain (Carica papaya) (UniProt P00784). In words: Confirmatory qHTS assay for inhibitors of the protease papain. As to conditions: papain Z-FR-AMC cleavage, fluorescence. The text has this:
Principal Investigator: Sam Michael National Center for Advancing Translational Sciences, National Institutes of Health, Rockville, MD Current high-throughput screening (HTS) assay validation is often a manual process, though this can be enhanced by design-of-experiment approaches. An artificial intelligence-driven (AI/ML) assay optimization was developed as part of the NCATS A Specialized Platform for Innovative Research Exploration (ASPIRE) Initiative to accelerate preclinical drug discovery. We describe the development of an autonomous Cloud-based computational driven assay optimization system using the Kebotix adaptive optimization algorithm. […]
PROTOCOL TABLE SEQUENCE No. (e.g., 1, 2, 3, etc.); PARAMETER (e.g., Cells, Incubation, Reagent, etc.); VALUE and DESCRIPTION. 1; Reagent; 3 uL; 4/3x Enzyme solution (working concentration of 5 nM) or 3 uL buffer 2; Compounds; 17 nL; library compounds and controls (working concentration of 169 nM - […]) 3; Time; 15 min; room temperature incubation 4; Reagent; 1 uL; 4x 2 uM Z-FR-AMC substrate 5; Centrifugation; 1000 rpm; 15 sec centrigure 6; Detection; Fluorescence Read 1; ViewLux plate reader 7; Time; 10 min; room temperature incubation 8; Detection; Fluorescence Read 2; ViewLux plate reader NOTES (numbers refer to Sequence numbers above; values are from representative experiments) 1; Dispense 3 uL of [4/3x] […]
Background: In qHTS, concentration-response curves come from the screen itself.

Inconclusive results are not listed. Activity calls are given as the source filed them. The call rests on the fitted dose curve; in most records, active means well fitted inhibition curve with a large enough effect; inconclusive means small, poorly fitted or top-dose-only effect; inactive means flat fitted curve, though single readings scatter.

Papain (Carica papaya), sequence (P00784 whole entry, looked up): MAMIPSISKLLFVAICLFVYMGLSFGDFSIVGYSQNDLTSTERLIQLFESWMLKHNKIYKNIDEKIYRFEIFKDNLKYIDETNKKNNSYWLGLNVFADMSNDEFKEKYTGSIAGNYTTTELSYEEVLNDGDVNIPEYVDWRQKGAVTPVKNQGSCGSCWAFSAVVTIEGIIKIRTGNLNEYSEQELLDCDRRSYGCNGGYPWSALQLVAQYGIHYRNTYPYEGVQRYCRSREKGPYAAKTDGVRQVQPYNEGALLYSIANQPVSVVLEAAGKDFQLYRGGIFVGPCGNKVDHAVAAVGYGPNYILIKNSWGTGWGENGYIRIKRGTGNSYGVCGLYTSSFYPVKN

Turning to `Cc1ccc(S(=O)(=O)N[C@@H](CCCCN)C(=O)CCl)cc1`, the Potency is 647 nM (active).
